Several values for one entry are separate records, joined by “and”; a condition that tells them apart may be missing. Identical values can stand only once. This is part of a sample that, as a whole, favours compounds with a hit. Of some 79,000 tested, about 15% had one in any assay. Where a structure was tested more than once in an assay, its records may differ in their call. Activity calls are given as the source filed them. Rule as the data show it: active = growth inhibition above about 70%; inactive = the rest.

The assay is described as follows: NCI Yeast Anticancer Drug Screen. Data for the sgs1 mgt1 strain (AID 161).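 Also: 0% = growth of cultures given vehicle only.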 Particulars: S. cerevisiae sgs1 mgt1 strain, at 50.0 µM, stronger effect = higher value. The method in brief: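 Mutant yeast exposed to compound; growth scored against vehicle-only wells.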
With `OCC1OC(n2cnc3c(=S)nc[nH]c32)C(O)C1O` (configuration not stated), the growth inhibition was 6.65% (inactive) and -21.8% (inactive). The figure for `CCOC(=O)C(C(=O)c1ccccc1)C(=O)c1ccccc1` is -4.65% (inactive) and 92% (active); for `COC1/C=C\C=C(/C)C(=O)Nc2cc3nc4ccc(Br)cc4oc-3c(c2=O)CC(C)CC(OC)C(O)C(C)/C=C(\C)C1OC(N)=O` (configuration not stated) it is 91.5% (active). The figure for `Nc1ccc([N+](=O)[O-])c(S(=O)(=O)O)c1` is 46% (inactive) and 3.45% (inactive); for `CCOc1ccc2ccccc2c1C(Cc1ccc(Cl)cc1)NCCO` (configuration not stated) it is 94.3% (active); for `O=C1C(=Cc2ccc(O)cc2)N=C(c2ccccc2)N1n1c(-c2ccccc2)nc2ccccc2c1=O` it is 73.2% (active). As for `Cc1nc2ccccc2cc1CCl`, the growth inhibition was 63.8% (inactive). To `Cc1cc(NS(=O)(=O)c2ccc(N=Nc3cc(N=Nc4ccc(S(=O)(=O)Nc5cc(C)nc(C)n5)cc4)c4c(NC(=O)C(Cl)Cl)cccc4c3OC(=O)C(Cl)Cl)cc2)nc(C)n1` (tested in a mixture with another compound) belongs -23.1% (inactive) and 69.2% (inactive). The figure for `CCCCCCN(CCCCCC)C(=O)C1=C(C)NC(C)=C(C(=O)N(CCCCCC)CCCCCC)C1` is 85.2% (active); for `O=[N+]([O-])Cc1cnc2nncn2n1` it is 99.2% (active).

For `COc1ccc(N/N=C(\CCN(C)C)c2ccccc2)cc1`, the growth inhibition is 56.9% (inactive). With `O=C(O)/C(=C(/c1ccccc1)c1ccc(Cl)cc1)c1ccccc1`, the growth inhibition is 81.8% (active) and 89.8% (active).

Regarding `c1ccc([P+](CCCCCCCC[P+](c2ccccc2)(c2ccccc2)c2ccccc2)(c2ccccc2)c2ccccc2)cc1`, the growth inhibition is 90.9% (active).

With `OCCNc1nc(NCCO)c2nc(-c3ccccc3)c(-c3ccccc3)nc2n1`, the growth inhibition is 0.6% (inactive) and 57.6% (inactive). To `OC(c1ccccc1)(c1ccccc1)c1ccccc1` (tested in a mixture with another compound) belongs -1.85% (inactive) and 92.7% (active); to `CC(=O)Nc1c(Cl)c(Cl)c2c(c1Cl)Cc1cc(Cl)ccc1-2`, 96.1% (active). With `Cc1cc(C)nc(NS(=O)(=O)c2ccc(Nc3c4ccccc4nc4c(C(=O)NCCCN(CCO)CCO)cccc34)cc2)n1`, the growth inhibition was -4.65% (inactive). For the compound `CCn1c2ccccc2c2ccc(N=Cc3ccc(N(C)C)cc3)cc21`, the growth inhibition was 61% (inactive).

As for `O=C(C(=Cc1ccccc1)C(=O)c1ccccc1)c1ccccc1`, the growth inhibition is 89.5% (active) and 18.9% (inactive). To `c1ccc(C2=NC(c3ccccc3)=NS(S3=NC(c4ccccc4)=NC(c4ccccc4)=N3)=N2)cc1` (configuration not stated) belongs 82.7% (active); to `Nc1nc(-c2ccccn2)cc2ccccc12`, 4.35% (inactive). Regarding `CCN(CC)CCCn1c2cc(=O)c(=O)cc-2[nH]c2cc(C)ccc21`, the growth inhibition was 23.6% (inactive). To `COc1cc(O)ccc1C(=S)SC` belongs 42.5% (inactive); to `O=[N+]([O-])C1=C(c2ccccc2)SC=C(c2ccccc2)S1`, 31.6% (inactive) and 84.7% (active); to `N#CC1(C2SCCS2=O)C2=C(C(=O)c3ccccc3C2=O)N2CCCC21` (configuration not stated), 83.8% (active).

Turning to `O=C1C=CC(=O)C(C2OC(=O)C(Br)=C2Br)=C1` (configuration not stated), the growth inhibition was -3.45% (inactive). Turning to `CN1CCN(CCCN2c3ccccc3Sc3ccc(C(F)(F)F)cc32)CC1`, the growth inhibition is 99.2% (active) and 84.9% (active). To `Cc1ccc(S(=O)(=O)C23C(N=NC2(C)C)C3(C)C)cc1` (configuration not stated) belongs 1.25% (inactive); to `COC(=O)C(=O)C(C(=O)C(c1ccccc1)c1ccccc1)c1nc2n(c1O)/C(=N/C(=O)Nc1ccc(Cl)cc1)N=N2` (configuration not stated), 85.7% (active).

As for `O=C(O)c1ccc2c(c1)Cc1cc([N+](=O)[O-])ccc1-2`, the growth inhibition is 64% (inactive). To `O=c1[nH]c2cc([N+](=O)[O-])ccc2nc1/C=C(\O)c1ccc([N+](=O)[O-])cc1` belongs 82.1% (active) and -3.95% (inactive); to `c1ccc(C(c2ccccc2)n2ccnc2)cc1`, 43.5% (inactive). The figure for `c1ccc2c(c1)CNc1ccccc1-2` is 83.5% (active); for `COC(=O)c1nnn(-c2ccc(S(N)(=O)=O)cc2)c1N` it is 53.5% (inactive); for `COC(=O)c1ccc(O)c(OC)c1` it is -8.9% (inactive). `O=c1[nH]c(SCc2c(Cl)c(Cl)c(Cl)c(Cl)c2Cl)nc(=S)[nH]1`: the growth inhibition is 92.8% (active).

On to `Cc1nc2c(ccc3[nH]c4ccccc4c32)s1`, for which the growth inhibition was 91% (active).
